Records with an inconclusive call do not appear. Activity calls are given as the source filed them. Unless noted, calls follow the shape of the dose curve; as a rule, active = well fitted curve in the direction sought with a large enough effect in the repeat runs; inconclusive = weak or mixed curves; inactive = no such curve, though single readings can be large; an effect the other way counts as inactive or inconclusive.
How the values were obtained:
[1] = qHTS assay to identify small molecule antagonists of the vitamin D receptor (VDR) signaling pathway - cell viability counter screen (AID 743225); also: % is scaled to controls: 0 for no effect and ±100 for the full control effect; nearly all actives have a fitted effect of over 50% in size
Summary of the method: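 Same-well multiplex: following 16 h treatment of HEK 293T cells carrying a UAS-driven beta-lactamase reporter with compound and agonist (3 nM final), and a 2 h FRET substrate step, CellTiter-Glo was added and luminescence read after 30 min.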

[2] = qHTS assay to identify small molecule agonists of the NFkB signaling pathway - cell viability counter screen (AID 1159515; calls by dose curve; also: series mostly up to about 61 µM; % is scaled to controls: 0 for no effect and ±100 for the full control effect; nearly all actives have a fitted effect of over 55% in size)
Summary of the method: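 5 hr compound treatment of NFkB-bla ME-180 cells (2,000/well, seeded overnight beforehand), followed by reporter substrate for 1.5 hr. CellTiter-Glo added afterward; luminescence after 30 min RT.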

[3] = qHTS assay to identify small molecule agonists of the endoplasmic reticulum stress response signaling pathway (AID 1159516; active = well fitted activation curve with a large enough effect in the signal ratio in the repeat runs, not every such curve was filed as active; the % refers to the signal ratio; also: % is scaled to controls: 0 for no effect and ±100 for the full control effect)
Summary of the method: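 Reporter HeLa cells (ESRE-beta-lactamase) underwent 5 hr compound incubation at 37 C and 5% CO2 in quantitative HTS format. Detection followed 2 hr of FRET substrate loading at room temperature.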

[4] = qHTS assay to identify small molecule agonists of the endoplasmic reticulum stress response signaling pathway - cell viability counter screen (AID 1159517; calls by dose curve;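 also: HeLa cells carrying an ER stress response element beta-lactamase reporter; series mostly up to about 61 µM; % is scaled to controls: 0 for no effect and ±100 for the full control effect; nearly all actives have a fitted effect of over 50% in size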)
Summary of the method: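 HeLa cells carrying an ESRE-driven beta-lactamase reporter receive compound for 5 hr at 37 C. Cell viability is then gauged with CellTiter-Glo by luminescence, 30 min at room temperature.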

[5] = qHTS assay to identify small molecule antagonists of the retinoid-related orphan receptor gamma (ROR-gamma) signaling pathway - cell viability counter screen (AID 1159520); also: % is scaled to controls: 0 for no effect and ±100 for the full control effect; nearly all actives have a fitted effect of over 50% in size
Summary of the method: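 Cytotoxicity was read from cellular ATP (CellTiter-Glo luminescence) after 16 hr at 37 C with 1 uM doxycycline induction. The inducer was added 2 hr after compound transfer to Tet-on ROR gamma CHO cells.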

[6] = target: Nuclear receptor ROR-gamma (Homo sapiens) (UniProt P51449); assay: qHTS assay to identify small molecule antagonists of the retinoid-related orphan receptor gamma (ROR-gamma) signaling pathway (AID 1159521;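 also: CHO cells with doxycycline inducible ROR-gamma driving an RORE luciferase reporter; top concentration of the series differs between compounds; % is scaled to controls: 0 for no effect and ±100 for the full control effect; nearly all actives have a fitted effect of over 50% in size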)
Summary of the method: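 Inducible-expression reporter assay: doxycycline (1 uM final) switched on RORγ in CHO cells bearing a ROR response element-luciferase construct, with test compounds present from 2 h beforehand. Decreased luminescence after 16 h defined antagonist activity.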

[7] = qHTS assay to identify small molecule agonists of the AP-1 signaling pathway - cell viability counter screen (AID 1159525; calls by dose curve; also: nearly all actives have a fitted effect of over 55% in size)
Summary of the method: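 Luminescent ATP readout (Cell Titer Glo, 30 min RT), normalised to DMSO and tetra n-octyl ammonium bromide controls. Cells were ME-180 AP-1-bla in 0.5% dialyzed FBS Opti-MEM, with a 5 h, 37 °C compound exposure.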

[8] = qHTS assay to identify small molecule agonists of the AP-1 signaling pathway (AID 1159526; calls by dose curve; also: % is scaled to controls: 0 for no effect and ±100 for the full control effect)
[9] = target: Retinoic acid receptor RXR-alpha (Homo sapiens) (UniProt P19793); assay: qHTS assay to identify small molecule agonists of the RXR signaling pathway (AID 1159527; calls by dose curve; also: % is scaled to controls: 0 for no effect and ±100 for the full control effect; nearly all actives have a fitted effect of over 35% in size)
Summary of the method: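 Compounds in DMSO were added to RXR-alpha-UAS-bla HEK 293T cells kept in 2% charcoal-stripped serum, and incubated 16 hr at 37 C with 5% CO2. Reporter signal came from a 2 hr B/G FRET substrate step.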

[10] = qHTS assay to identify small molecule agonists of the RXR signaling pathway - cell viability counter screen (AID 1159529)
Summary of the method: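 Counter screen: CellTiter-Glo luminescence. Cells: RXR-alpha-UAS-bla HEK 293T. Medium: 2% charcoal-stripped FBS. Treatment: 16 h, 37 C. Reagent incubation: 30 min, RT.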

[11] = qHTS assay to identify small molecule antagonists of the retinoid acid receptor (RAR) signaling pathway - cell viability counter screen (AID 1159551); also: % is scaled to controls: 0 for no effect and ±100 for the full control effect; nearly all actives have a fitted effect of over 35% in size
Summary of the method: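 Seed C3RL4 cells; next day add compound, then retinol to 1 uM final; incubate 6 h at 37 C; add CellTiter-Glo; read luminescence after 30 min at RT.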

[12] = qHTS assay to identify small molecule antagonists of the retinoic acid receptor (RAR) signaling pathway (AID 1159552)
Summary of the method: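 Antagonism of retinol-induced RARE reporter activity was measured in C3RL4 cells. Exposure to compounds and 1 uM final retinol lasted 6 hr at 37 C, with luminescence as endpoint.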

[13] = qHTS assay to identify small molecule agonists of the retinoic acid receptor (RAR) signaling pathway (AID 1159553); also: % is scaled to controls: 0 for no effect and ±100 for the full control effect
Summary of the method: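 Activation of retinol signaling was monitored via a RARE luciferase reporter in C3RL4 cells. After 6 hr compound treatment at 37 C, detection reagent was added for 30 min at room temperature before luminescence reading.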

[14] = qHTS assay to identify small molecule antagonists of the estrogen related receptor (ERR) signaling pathway from Tox21 library - cell viability counter screen (AID 1224834); also: % is scaled to controls: 0 for no effect and ±100 for the full control effect; nearly all actives have a fitted effect of over 30% in size
Summary of the method: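 CellTiter-Fluor fluorescence measured; ERR cells; 17.5 h compound incubation at 37 C; 30 min reagent step.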

[15] = target: Luciferin 4-monooxygenase (Photinus pyralis) (UniProt P08659); assay: qHTS assay to identify small molecule inhibitors of firefly luciferase (AID 1224835); also: series mostly up to about 120 µM; % is scaled to controls: 0 for no effect and ±100 for the full control effect; nearly all actives have a fitted effect of over 25% in size
Summary of the method: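 Inhibition of purified Photinus luciferase is measured by luminescence. Substrate levels (D-luciferin, ATP) sit at their KM values. Each compound is tested in a concentration series.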

[16] = qHTS assay to identify small molecule agonists of the constitutive androstane receptor (CAR) signaling pathway - cell viability counter screen (AID 1224836); also: series mostly up to about 92 µM; % is scaled to controls: 0 for no effect and ±100 for the full control effect; nearly all actives have a fitted effect of over 45% in size
Summary of the method: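 Double-stable HepG2 hepatoma cells (hCAR plus CYP2B6-2.2kb) are treated for 23 h at 37 C with test compounds in 15-point concentration series. PK11195 at 0.75 uM final is co-added. Cell viability is quantified by CellTiter-Fluor.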

[17] = qHTS assay to identify small molecule antagonists of the constitutive androstane receptor (CAR) signaling pathway - cell viability counter screen (AID 1224837); also: series mostly up to about 92 µM; % is scaled to controls: 0 for no effect and ±100 for the full control effect; nearly all actives have a fitted effect of over 45% in size
Summary of the method: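 Using CellTiter-Fluor, viability is scored in HepG2 cells stably carrying hCAR and a 2.2kb CYP2B6 reporter after 23 hr compound exposure across 15 concentrations, with CITCO present at 50 nM.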

[18] = qHTS assay to identify small molecule antagonists of the estrogen related receptor signaling pathway with the pleiotropic PPARgamma coactivator (PGC) from Tox21 10K library - cell viability counter screen (AID 1224840; active = well fitted cell-killing curve with a large enough effect in the repeat runs, not every such curve was filed as active; also: % is scaled to controls: 0 for no effect and ±100 for the full control effect; nearly all actives have a fitted effect of over 40% in size)
Summary of the method: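 Here the PGC/ERR cells serve as a cytotoxicity control: they are exposed to compounds for 17.5 hours at 37 C, and live-cell signal is quantified using CellTiter-Fluor fluorescence.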

[19] = target: Nuclear receptor subfamily 1 group I member 3 (Homo sapiens) (UniProt Q14994); assay: qHTS assay to identify small molecule antagonists of the constitutive androstane receptor (CAR) signaling pathway (AID 1224838);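 also: HepG2 cells stably expressing hCAR with CYP2B6 luciferase reporter stimulated by CITCO; % is scaled to controls: 0 for no effect and ±100 for the full control effect; nearly all actives have a fitted effect of over 40% in size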
Summary of the method: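 Reporter luminescence was quantified after 24 h exposure of hCAR/CYP2B6-2.2kb double-stable HepG2 cells to compounds at 15 concentrations in the presence of 50 nM CITCO final.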

[20] = target: Nuclear receptor subfamily 1 group I member 3 (Homo sapiens) (UniProt Q14994); assay: qHTS assay to identify small molecule agonists of the constitutive androstane receptor (CAR) signaling pathway (AID 1224839);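 also: HepG2 cells stably carrying human CAR and a CYP2B6 luciferase reporter; series mostly up to about 92 µM; % is scaled to controls: 0 for no effect and ±100 for the full control effect; nearly all actives have a fitted effect of over 15% in size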
Summary of the method: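 Readout: firefly luciferase luminescence via ONE-Glo. System: HepG2 double-stable for hCAR and CYP2B6-2.2kb. Conditions: 15-point compound titration, PK11195 at 0.75 uM final, 24 h incubation.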

Sequence of Luciferin 4-monooxygenase (Photinus pyralis) (P08659 whole entry, looked up): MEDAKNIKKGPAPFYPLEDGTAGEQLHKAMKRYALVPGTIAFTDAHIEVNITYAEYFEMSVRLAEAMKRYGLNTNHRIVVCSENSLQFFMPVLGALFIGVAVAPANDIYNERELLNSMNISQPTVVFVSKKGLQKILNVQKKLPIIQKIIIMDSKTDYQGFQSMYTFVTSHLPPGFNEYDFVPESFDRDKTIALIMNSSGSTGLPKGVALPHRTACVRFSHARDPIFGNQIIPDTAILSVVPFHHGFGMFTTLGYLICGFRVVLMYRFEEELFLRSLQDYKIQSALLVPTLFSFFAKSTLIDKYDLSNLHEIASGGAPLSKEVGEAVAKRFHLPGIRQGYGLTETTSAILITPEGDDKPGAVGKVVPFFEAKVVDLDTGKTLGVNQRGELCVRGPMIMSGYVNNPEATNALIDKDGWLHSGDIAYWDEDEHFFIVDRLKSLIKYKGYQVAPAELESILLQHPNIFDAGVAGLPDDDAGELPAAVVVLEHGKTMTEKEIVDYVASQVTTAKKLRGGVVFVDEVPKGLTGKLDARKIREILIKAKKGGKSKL
Sequence of Retinoic acid receptor RXR-alpha (Homo sapiens) (P19793 whole entry, looked up): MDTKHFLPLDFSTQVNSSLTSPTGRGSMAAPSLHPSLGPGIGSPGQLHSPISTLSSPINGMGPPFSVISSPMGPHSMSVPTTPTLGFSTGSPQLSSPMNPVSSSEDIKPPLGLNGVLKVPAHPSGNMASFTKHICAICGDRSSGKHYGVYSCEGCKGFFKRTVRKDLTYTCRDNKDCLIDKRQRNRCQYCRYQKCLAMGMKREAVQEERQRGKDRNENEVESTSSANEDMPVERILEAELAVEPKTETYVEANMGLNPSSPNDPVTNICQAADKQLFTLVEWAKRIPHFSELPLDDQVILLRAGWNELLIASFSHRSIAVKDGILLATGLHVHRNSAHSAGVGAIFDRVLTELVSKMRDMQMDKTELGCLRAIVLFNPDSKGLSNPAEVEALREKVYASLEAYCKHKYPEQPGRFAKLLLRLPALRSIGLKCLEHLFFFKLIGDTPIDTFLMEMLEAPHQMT
Sequence of Nuclear receptor subfamily 1 group I member 3 (Homo sapiens) (Q14994 whole entry, looked up): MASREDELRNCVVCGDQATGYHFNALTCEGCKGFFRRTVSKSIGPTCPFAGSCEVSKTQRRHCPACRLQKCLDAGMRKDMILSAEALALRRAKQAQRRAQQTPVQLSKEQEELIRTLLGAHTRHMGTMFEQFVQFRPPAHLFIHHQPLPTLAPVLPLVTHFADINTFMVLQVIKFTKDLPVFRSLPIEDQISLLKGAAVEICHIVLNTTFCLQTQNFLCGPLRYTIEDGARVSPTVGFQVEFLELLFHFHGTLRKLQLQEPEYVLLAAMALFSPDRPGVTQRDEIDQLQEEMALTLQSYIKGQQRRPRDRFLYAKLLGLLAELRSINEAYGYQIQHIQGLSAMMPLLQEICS

CC(=O)OCC(=O)[C@@]1(O)CC[C@H]2[C@@H]3CCC4=CC(=O)C=C[C@]4(C)[C@H]3[C@@H](O)C[C@@]21C
inactive: outcome [1] | outcome [2] | Potency [3] | outcome [4] | outcome [5] | outcome [6] | outcome [7] | Potency [8] | Potency [9] | Potency [10] | outcome [11] | outcome [12] | Potency [13] | outcome [14] | Potency [15] | outcome [16] | outcome [17] | outcome [18]

Cc1ccc(N)nc1
inactive: outcome [1] | outcome [2] | Potency [3] | outcome [4] | outcome [5] | outcome [6] | outcome [7] | Potency [8] | Potency [9] | Potency [10] | outcome [11] | outcome [12] | Potency [13] | outcome [14] | Potency [15] | outcome [16] | outcome [17] | outcome [18]

CCC(C)SSC(C)CC (stereo unspecified)
inactive: outcome [2] | Potency [3] | outcome [4] | outcome [5] | outcome [6] | outcome [7] | Potency [8] | Potency [9] | Potency [10] | outcome [11] | outcome [12] | Potency [13] | outcome [14] | Potency [15] | outcome [16] | outcome [17] | outcome [18]

BrCCOc1ccccc1
inactive: outcome [1] | outcome [2] | Potency [3] | outcome [4] | outcome [5] | outcome [6] | outcome [7] | Potency [8] | Potency [9] | Potency [10] | outcome [11] | outcome [12] | Potency [13] | outcome [14] | Potency [15] | outcome [16] | outcome [17] | outcome [18]

COCCCOc1cc(C[C@@H](C[C@H](N)[C@@H](O)C[C@H](C(=O)NCC(C)(C)C(N)=O)C(C)C)C(C)C)ccc1OC
inactive: outcome [2] | Potency [3] | outcome [4] | outcome [5] | outcome [6] | outcome [7] | Potency [8] | Potency [9] | Potency [10] | outcome [11] | outcome [12] | Potency [13] | outcome [14] | Potency [15] | outcome [16] | outcome [17] | outcome [18]

CCO[Si](CC(C)C)(OCC)OCC
inactive: outcome [2] | Potency [3] | outcome [4] | outcome [5] | outcome [6] | outcome [7] | Potency [8] | Potency [9] | Potency [10] | outcome [11] | outcome [12] | Potency [13] | outcome [14] | Potency [15] | outcome [16] | outcome [17] | outcome [18]

CCCC(C)C(O)CC (stereo unspecified)
inactive: outcome [1] | outcome [2] | Potency [3] | outcome [4] | outcome [5] | outcome [6] | outcome [7] | Potency [8] | Potency [9] | Potency [10] | outcome [11] | outcome [12] | Potency [13] | outcome [14] | Potency [15] | outcome [16] | outcome [17] | outcome [18]

NC[C@H]1O[C@H](O[C@H]2[C@H](O)[C@@H](O[C@H]3O[C@H](CO)[C@@H](O)[C@H](N)[C@H]3O)[C@H](N)C[C@@H]2N)[C@H](N)[C@@H](O)[C@@H]1O
inactive: outcome [1] | outcome [2] | Potency [3] | outcome [4] | activity, negative = cytotoxicity [5] 0.5% [at 19 µM] | activity change, negative = inhibition [6] -19.4% [at 19 µM] | viability change, negative = cytotoxic [7] 1.49% [at 15.8 µM] | activation [8] 0.424% [at 15.8 µM] | activation [9] 4.18% [at 15.8 µM] | activity change, negative = cytotoxicity [10] 3.13% [at 15.8 µM] | activity change, negative = cytotoxicity [11] -1.43% [at 19 µM] | activity, negative = inhibition [12] -0.0699% [at 19 µM] | Potency [13] | viability change, negative = cytotoxic [14] 2% [at 19 µM] | activity change, negative = inhibition [15] -4.17% [at 23.6 µM] | viability change, negative = cytotoxic [16] -10.3% [at 19 µM] | activity change, negative = cytotoxicity [17] -13.6% [at 19 µM] | viability change, negative = cytotoxic [18] 1.41% [at 19 µM]

CCC(C)c1nccnc1OC (stereo unspecified)
inactive: outcome [1] | outcome [2] | Potency [3] | outcome [4] | outcome [5] | outcome [6] | outcome [7] | Potency [8] | Potency [9] | Potency [10] | outcome [11] | outcome [12] | Potency [13] | outcome [14] | Potency [15] | outcome [16] | outcome [17] | outcome [18]

N#CC1(N)CCCCC1
inactive: outcome [1] | outcome [2] | Potency [3] | outcome [4] | outcome [5] | outcome [6] | outcome [7] | Potency [8] | Potency [9] | Potency [10] | outcome [11] | outcome [12] | Potency [13] | outcome [14] | Potency [15] | outcome [17] | outcome [19] | Potency [20] | outcome [18]

CC[C@@]1(c2ccccc2)NC(=O)N(C)C1=O
inactive: outcome [1] | outcome [2] | Potency [3] | outcome [4] | outcome [5] | outcome [6] | outcome [7] | Potency [8] | Potency [9] | Potency [10] | outcome [11] | outcome [12] | Potency [13] | outcome [14] | Potency [15] | outcome [16] | outcome [17] | outcome [18]

CC(=O)/C=C/C=C1/C2CCC(C2)C1(C)C (stereo unspecified)
inactive: outcome [1] | outcome [2] | Potency [3] | outcome [4] | outcome [5] | outcome [6] | outcome [7] | Potency [8] | Potency [9] | Potency [10] | outcome [11] | outcome [12] | Potency [13] | outcome [14] | Potency [15] | outcome [16] | outcome [17] | outcome [18]

C=COCCCCO
inactive: outcome [1] | outcome [2] | Potency [3] | outcome [4] | outcome [5] | outcome [6] | outcome [7] | Potency [8] | Potency [9] | Potency [10] | outcome [11] | outcome [12] | Potency [13] | outcome [14] | Potency [15] | outcome [16] | outcome [17] | outcome [18]

CCCCNCC
inactive: outcome [1] | outcome [2] | Potency [3] | outcome [4] | outcome [5] | outcome [6] | outcome [7] | Potency [8] | Potency [9] | Potency [10] | outcome [11] | outcome [12] | Potency [13] | outcome [14] | Potency [15] | outcome [16] | outcome [17] | outcome [19] | outcome [18]

Reference: PubChem BioAssay (Tox21)
